This is an account of results in PubChem BioAssay (Tox21).

Records with an inconclusive call do not appear. A call without a number means that no potency is given here. Active and inactive are the calls of the source. The call rests on the fitted dose curve; in most records, active means well fitted cell-killing curve with a large enough effect in the repeat runs; inconclusive means weak or mixed curves, or effect the other way; inactive means flat fitted curve, though single readings scatter.
Potency means the concentration at half of the fitted maximal effect.

The nature of this test: qHTS RealTime-Glo MT Cell Viability Assay in HEK293 cells - 32 hour (AID 1224868). Further: nearly all actives have a fitted effect of over 50% in size. The conditions noted are these: RealTime-Glo luminescence; series mostly up to 76.8 µM. In a few lines: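 HEK293 cells were seeded at 600 cells/well together with NanoLuc luciferase and cell-permeant prosubstrate, preincubated 5 h at 37 C/5% CO2, then given compound in DMSO by pintool. Luminescence from viable-cell prosubstrate reduction was read repeatedly over 40 h.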
Background: Quantitative high-throughput screening tests each substance at several concentrations.
Turning to `Oc1cccc(Nc2ccccc2)c1`, the Potency is 14.4 µM (active).

For the compound `CCC1(CO)COCOC1`, the Potency result was “inactive”.

Consider `CC(C)(C)C(=O)C(=O)O`, for which the Potency entry was “inactive”.

With `O=[N+]([O-])c1cc(C2CCCCC2)c(O)c([N+](=O)[O-])c1`, the Potency was 12.3 µM (active).

As for `CN1CCCC(n2nc(Cc3ccc(Cl)cc3)c3ccccc3c2=O)CC1` (stereo not given), the Potency is 9.52 µM (active).

As to `C(=C\c1ccccc1)/c1ccccc1`, the Potency result was “inactive”.

Regarding `O=C1NCCN1CCO`, the Potency result was “inactive”.

Consider `CCCCCCCCOc1ccc(C(=O)O)cc1`, for which the Potency result was “inactive”.

Regarding `O=C1c2ccccc2C(=O)c2c(O)c(O)cc(O)c21`, the Potency result is “inactive”.

Take `CCOC(=O)/C=C/C(=O)OCC`: the Potency result was “inactive”.

As for `CCCCCCCC/C=C\CCCCCCCCO`, the Potency result is “inactive”.

On to `O=C1Cc2cc(Cl)ccc2N1`, for which the Potency entry was “inactive”.

`CC(C)COCC(CN(Cc1ccccc1)c1ccccc1)N1CCCC1` (stereo not given): the Potency was 10.7 µM (active).

`C=CC(=O)[O-].C=CC(=O)[O-].[Zn+2]`: the Potency entry is “inactive”.

For the compound `Nc1nnc(-c2ccc([N+](=O)[O-])o2)o1`, the Potency result is “inactive”.

Consider `C=C1CCC2CC1C2(C)C` (stereo not given), for which the Potency result is “inactive”.

As for `O=C(O)c1cccc(-c2noc(-c3ccccc3F)n2)c1`, the Potency entry was “inactive”.

On to `O=c1[nH]c2ccc(Cl)cc2o1`, for which the Potency entry was “inactive”.

For `CCc1ccccc1`, the Potency entry is “inactive”.

Turning to `CCC(C)COC(C)=O` (stereo not given), the Potency result was “inactive”.

Regarding `C=C(C)[C@@H]1CCC2=CCC[C@@H](C)[C@]2(C)C1`, the Potency entry is “inactive”.

Turning to `O=C(Cn1ccnc1[N+](=O)[O-])NCCO`, the Potency entry is “inactive”.

`C[C@@H]1CN(CCCn2c3ccccc3c3ccccc32)C[C@H](C)N1`: the Potency was 26.8 µM (active).

For the compound `C[C@]1(Cn2ccnn2)[C@H](C(=O)O)N2C(=O)C[C@H]2S1(=O)=O`, the Potency entry was “inactive”.

Turning to `O=C(/C=C/c1ccccc1)OCCc1ccccc1`, the Potency entry is “inactive”.
